Bioassay records as filed in PubChem.
Compounds with a hit are over-represented: about 21% of the library has one in this group of screens.
DT40 TDP1 CPT: DT40-hTDP1 cell growth loss with CPT; chicken DT40 Tdp1-/-;hTDP1 cells + 20 nM CPT, ATP luminescence, 48 h; AID 686979; Potency, µM (highest dose often 46.2 µM), actives largely listed as inhibitors; hit rate 12% among 420,000; also: nearly all actives have a fitted effect of over 55% in size
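Cell growth measured by CellTiter-Glo luminescence after a minimum 48 h, 37 C compound exposure with 20 nM CPT in Tdp1-knockout DT40 cells stably expressing hTDP1, seeded 400/well; qHTS titration format.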
DRD3 antagonist: antagonists of human D3 dopamine receptor; max response, negative = inhibition, %; D3R cells, DiscoveRx beta-arrestin luminescence, antagonist mode; stronger effect = lower value; P35462; AID 652054; hit rate 2.5% among 360,000; in the data active = max response below about -50%; inconclusive = no clear call, values can overlap the other calls
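Cells plated overnight at 1500 cells/well, then exposed to library compounds with dopamine controls for 90 minutes at 37 degrees C. DiscoveRx reagent added for 30–60 minutes at room temperature; luminescence read, quantitative HTS format.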
DT40 TDP1 no CPT: qHTS for Inhibitors of human tyrosyl-DNA phosphodiesterase 1 (TDP1): qHTS in cells in absence of CPT. DT40 Tdp1-/- hTDP1 cells, no CPT, ATP luminescence, 48 h. Potency, µM (top dose mostly 46.2 µM), usual class: inhibitors. hit rate 15% among 420,000; also: nearly all actives have a fitted effect of over 55% in size
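Seeded 400 DT40-hTDP1 cells/well (vehicle DMSO, no 20 nM CPT); pinned compounds; ≥48 hr at 37 °C; CellTiter-Glo luminescence as viability measure.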
ClpP mod: qHTS Assay for Activators of ClpP; purified B. subtilis ClpP, FRET peptide cleavage, 20 min; Potency, µM (titrated, usually from 57.5 µM); hit rate 1.9% among 340,000; ATP-dependent Clp protease proteolytic subunit (Bacillus subtilis (strain 168)), P80244; active = well fitted falling curve with a large enough effect; inconclusive = small, poorly fitted or top-dose-only effect; inactive = no such curve, though single readings can be large or run the other way; also: the source files actives as falling curves though it sought activators and does not explain the sign; nearly all actives have a fitted effect of over 65% in size
Target sequence (P80244 whole entry, looked up): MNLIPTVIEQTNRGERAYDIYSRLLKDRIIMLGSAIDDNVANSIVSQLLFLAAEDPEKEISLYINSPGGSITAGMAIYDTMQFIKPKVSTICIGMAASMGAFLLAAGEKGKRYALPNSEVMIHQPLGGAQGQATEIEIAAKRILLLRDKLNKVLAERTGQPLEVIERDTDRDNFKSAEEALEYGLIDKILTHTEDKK
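Purified B. subtilis ClpP, 10 microg/mL final in Tris/HCl pH8 with KCl, BSA, glycerol and Tween-20, cleaved an Abz/nitrotyrosine-quenched decapeptide. Fluorescence (ex 320, em 430) was read at 0 and 20 min at room temperature. Delta was normalized to 5.8 microM ADEP and DMSO/no-enzyme controls.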
DRD3 agonist: agonists of human D3 dopamine receptor; P35462; D3R DiscoveRx beta-arrestin cells, luminescence, 90 min; max activation, %; hit rate 0.58% among 410,000; AID 652048; in the data active = max activation above about 30%
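Agonist mode: compounds and dopamine controls were applied to plated cells for 90 min at 37 degrees C after an overnight attachment at 1500 cells/well. Luminescent read-out followed 30 - 60 minutes at room temperature with DiscoveRx detection reagent.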
IL-1B inflam inh: inflammasome signaling inhibition, IL-1 beta readout | hit rate 4.7% among 360,000 | activity change, % at 57.5 µM | THP-1 LPS/ATP IL-1B secretion, AlphaLISA, 16 h; stronger effect = lower value; in the data active = activity change below about -50%; inconclusive = mostly about -30% to -49%
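THP-1 cells pretreated 1 hr with compounds (up to 57.5 uM final), then stimulated with LPS (250 ng/mL final) plus ATP (1.25 mM final); secreted IL-1B measured by AlphaLISA after 16 hr, decreased signal indicating inhibition.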
Each line names hits and unclear results; the compound was inactive in the other large screens. Unless noted, calls follow the shape of the dose curve; as a rule, active = well fitted inhibition curve with a large enough effect; inconclusive = small, poorly fitted or top-dose-only effect; inactive = flat fitted curve, though single readings scatter.

CCN(CC)CCCNc1ncnc2c1cnn2-c1ccc(C)c(C)c1	DT40 TDP1 CPT inconclusive, DT40 TDP1 no CPT 16µM (no result: DRD3 antagonist, IL-1B inflam inh)
CC(C)(c1ccccc1)c1ccc(OCC(O)CN2CCCC2)cc1 (configuration not stated)	DT40 TDP1 CPT inconclusive, DT40 TDP1 no CPT inconclusive, IL-1B inflam inh -67 (no result: ClpP mod)
Cn1c(N)c(C(=O)COC(=O)c2ccc(OC(F)F)cc2)c(=O)n(C)c1=O	DT40 TDP1 no CPT inconclusive
Cc1ccc(OCCn2nnc3sc4c(c3c2=O)CCC(C)C4)cc1 (configuration not stated)	none (no result: DRD3 antagonist, IL-1B inflam inh)
c1ccc(-c2cc(-c3ccncc3)nc3ccc4ccccc4c23)cc1	DT40 TDP1 CPT inconclusive, DT40 TDP1 no CPT inconclusive, ClpP mod 22µM
C/C(=N/NC(=O)C(O)(c1ccccc1)c1ccccc1)c1ccc([N+](=O)[O-])o1	DT40 TDP1 CPT 21µM, DT40 TDP1 no CPT 21µM
CC(C)CN1CCC(Oc2cccc(C(=O)NCCc3ccccc3)c2)CC1	none
COCCNC(=O)C1CCCN(Cc2cccc(C(F)(F)F)c2)CC1 (configuration not stated)	DRD3 antagonist inconclusive
COc1cccc(-c2nc(-c3ccccc3)c3ccc(Cl)cc3n2)c1	none
Cc1nc(NC(=O)c2ccc(Br)s2)sc1C(=O)N(C)C	DRD3 antagonist -69, IL-1B inflam inh inconclusive
COc1ccc(C(=O)NC(=C(Cl)Cl)S(=O)(=O)c2ccc(C)cc2)cc1	DT40 TDP1 CPT inconclusive, DT40 TDP1 no CPT inconclusive, IL-1B inflam inh -95
CCCS(=O)(=O)NCc1ccc2c(c1)cc(C)n2C	IL-1B inflam inh -69
CSc1ccccc1NC(=O)CN(C)Cc1c(O)ccc2ccccc12	DT40 TDP1 CPT inconclusive, DT40 TDP1 no CPT 23.1µM (no result: ClpP mod)
CN(C1CCCCC1)C(CNS(=O)(=O)c1ccc(Cl)cc1)c1ccccc1 (configuration not stated)	none
NS(=O)(=O)c1ccc(NCc2ccccc2OCc2ccccc2F)cc1	DT40 TDP1 CPT inconclusive, DT40 TDP1 no CPT inconclusive
CN1CCc2c(sc3c2c(=O)n(-c2ccccc2)c2nnc(SCc4ccc(Cl)cc4)n32)C1	DT40 TDP1 CPT 13µM, DT40 TDP1 no CPT inconclusive, ClpP mod inconclusive, IL-1B inflam inh -81
CCCCCCCCNc1ncnc2[nH]ncc12	DT40 TDP1 CPT 4.6µM, DT40 TDP1 no CPT 3.7µM (no result: ClpP mod)
Cc1ccc(NC(=O)CN(C)C(=O)c2cccc(S(=O)(=O)N3CCc4ccccc43)c2)cc1	DT40 TDP1 CPT 20.6µM, DT40 TDP1 no CPT 16.4µM
O=C(COC(=O)CCC1CCCC1)Nc1cccc(S(=O)(=O)N2CCOCC2)c1	IL-1B inflam inh -87
CCOc1ccccc1NC(=O)Cn1nc(N2CCN(c3ccccc3)CC2)ccc1=O	DT40 TDP1 CPT inconclusive, DT40 TDP1 no CPT 18µM (no result: DRD3 antagonist, IL-1B inflam inh)
CCOC(=O)c1cc(C)n(Cc2cccc(OC)c2OC)c1C	DT40 TDP1 CPT inconclusive, DT40 TDP1 no CPT inconclusive
CCc1nc2ccccc2[nH]1	none
Cc1cc(NC(=O)c2oc3ccccc3c2C)ccc1-n1cnnn1	DT40 TDP1 CPT 18.4µM, DT40 TDP1 no CPT 23.1µM (no result: IL-1B inflam inh)
CCC(Oc1ccccc1OC)C(=O)N1CC(=O)Nc2ccccc21 (configuration not stated)	none (no result: ClpP mod)
O=C(NCC1CCCO1)c1cc2ccccc2[nH]1 (configuration not stated)	DT40 TDP1 no CPT inconclusive, ClpP mod inconclusive
